# Screening data (PubChem)
# Sampled rows, rich in hits. Any-hit rate of the full collection: about 10%.
# HPGD inh: qHTS Assay for Inhibitors of HPGD (15-Hydroxyprostaglandin Dehydrogenase); Potency, µM, most hits filed as inhibitors; purified HPGD, NADH fluorescence kinetic, PGE2 substrate; hit rate 4.3% among 150,000
#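 20 nM HPGD preincubated 15 min at room temperature with compound in 50 mM Tris-HCl pH 8, 0.01% Tween 20. Started with 1 mM NAD+ and 30 uM prostaglandin E2; NADH fluorescence (360/450 nm) read 5 times over 30-s intervals, last minus first.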
# KinaseGlo FLuc: Counterscreen for Luciferase (Kinase-Glo TM) Inhibition; Kinase-Glo luciferase, ATP luminescence, 8 min; Potency, µM (highest dose often 38.3 µM), hits mostly inhibitors; hit rate 0.28% among 200,000; AID 1379, 2008; active means well fitted inhibition curve with a large enough effect; inconclusive means small, poorly fitted or top-dose-only effect; further: nearly all actives have a fitted effect of over 60% in size
#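 Inhibition of Kinase-Glo luciferase light generation was assessed at 10 uM ATP in pH 7.2 imidazole buffer, with luminescence measured after eight minutes at ambient temperature.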
# LMNA splice mod: qHTS Assay for Modulators of Lamin A Splicing; HeLa LMNA splicing GFP/RFP minigene ratio, 48 h; Potency, µM (titrated, usually from 46.1 µM), usual class: inhibitors; hit rate 0.01% among 200,000; active means well fitted inhibition curve with a large enough effect in the signal ratio, with a control signal flat, not every such curve was filed as active; inconclusive means small, poorly fitted or top-dose-only effect, or effect the other way, or a change in a side signal; the % refers to the signal ratio
#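 S3 HeLa stable clones carrying a lamin A-EGFP splicing minigene plus DsRed2 were seeded at 600 cells/well in Opti-MEM with 2% FBS, pin-dosed and incubated 48 h at 37°C. Acumen cytometry (488 nm) gave the GFP/RFP total-intensity ratio.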
# ALDH1A1 block: qHTS Assay for Inhibitors of Aldehyde Dehydrogenase 1 (ALDH1A1). AID 1030, 2008. Purified ALDH1A1, NADH fluorescence, propionaldehyde substrate. Potency, µM (top dose mostly 75.3 µM), actives largely listed as inhibitors. Aldehyde dehydrogenase 1A1 (Homo sapiens), P00352. hit rate 7.3% among 220,000
# Target sequence (P00352 whole entry, looked up): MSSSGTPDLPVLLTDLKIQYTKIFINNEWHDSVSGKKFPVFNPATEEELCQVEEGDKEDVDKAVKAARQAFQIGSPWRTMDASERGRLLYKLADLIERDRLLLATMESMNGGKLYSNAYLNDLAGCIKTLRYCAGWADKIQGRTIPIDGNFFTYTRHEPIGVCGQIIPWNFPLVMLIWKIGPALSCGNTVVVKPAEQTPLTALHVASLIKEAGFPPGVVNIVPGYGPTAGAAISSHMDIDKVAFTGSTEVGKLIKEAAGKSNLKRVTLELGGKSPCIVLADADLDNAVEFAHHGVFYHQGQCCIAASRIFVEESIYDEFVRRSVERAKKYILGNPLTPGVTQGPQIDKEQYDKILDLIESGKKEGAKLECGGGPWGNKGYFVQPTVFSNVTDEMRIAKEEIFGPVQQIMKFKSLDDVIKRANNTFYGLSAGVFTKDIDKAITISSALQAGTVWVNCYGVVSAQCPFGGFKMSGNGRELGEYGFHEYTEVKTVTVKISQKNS
# PNC assembly inh: High Content Assay for Compounds that inhibit the Assembly of the Perinucleolar Compartment | PC3M PTB-GFP, PNC prevalence imaging, 16 h; hits give low values | activity change (PNC), negative = inhibition, % at 10 µM | hit rate 3.1% among 140,000 | AID 2417, 2010;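 active means readout at or below -70, meaning at least 70% loss of cells showing the perinucleolar compartment, a nuclear body marking cancer cells; inconclusive means readout between -30 and a set limit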
#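 Read-out is percentage of cells bearing a perinucleolar compartment, from automated 20x imaging of fixed, Hoechst-stained PC3M PTB-GFP cells. Cells were seeded 4 h, then exposed 16 h to compound (23 nl of library stock) in duplicate plates.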
# Numbers stand for hits; n = inactive; u = inconclusive; x = not tested or not shown; [ ] = another dose, or the depositor's remark. Unless noted, the call rests on the fitted dose curve; in most records, active means well fitted inhibition curve with a large enough effect (not every such curve was filed as active); inconclusive means small, poorly fitted or top-dose-only effect, or another doubt; inactive means no such curve, though single readings can be large or run the other way.
SMILES,HPGD inh,KinaseGlo FLuc,LMNA splice mod,ALDH1A1 block,PNC assembly inh
O=C(Nc1ccccc1)c1ccc(N2CCN(c3ccccn3)CC2)c(S(=O)(=O)N2CCOCC2)c1,u,n,n,28µM,n
CC(C)(C)C(=O)[C@H](C(c1ccccc1)N1CCOCC1)N1CCOCC1 (some centres undefined),n,n[7.66 µM],x,n[13.5 µM],x
O=C(O)CSc1nnc(Cn2nnc3ccccc32)n1CCc1ccccc1,u,n,n,n,u
Cc1c(C(=O)NCc2ccccc2)sc2nc3n(c(=O)c12)CCCCC3,x,x,n,x,x
Cc1ccc(NC(=O)C(CC(C)C)N2Cc3ccccc3C2=O)cc1F (centres undefined),x,x,n,x,x
CCCc1cc(C(=O)NNC(=S)Nc2cccc(C)c2)cs1,u,n,u,10µM,n
O=S(=O)(NCC(c1cccs1)S(=O)(=O)c1ccccc1)c1ccc(F)cc1 (centres undefined),x,x,n,x,x
O=C(CCN1C(=O)c2ccccc2C1=O)Nn1cnnc1,n,n,n,n,n
COc1ccc(NC(=O)N2CCC3(CC2)CCN(C(=O)c2cccc(F)c2)CC3)cc1,n,n,x,n,x
O=C(CN1CCN(S(=O)(=O)c2ccc(Br)cc2)CC1)Nc1ccc2c(c1)OCCO2,n,n,n,25µM,n
CN(C)c1ccc(C(c2nnnn2CCOC(=O)Nc2ccc(Cl)cc2)N2CCOCC2)cc1 (centres undefined),n,n,n,25.1µM,n
O=C(Nc1cc(Cl)ccc1Cl)c1cc(S(=O)(=O)NCCc2ccccc2)ccc1F,x,x,n,x,x
C[C@H]1C2=C3C(CC[C@H]4C(OCc5ccc(F)cc5C(F)(F)F)OC[C@](C)([C@@H]34)N(C(=O)OC(C)(C)C)C2)C2COC(=O)OCC21 (some centres undefined),n,n,x,n,x
O=C(Nc1cccc(F)c1)N1CC[C@@]2(CCCN(S(=O)(=O)c3ccccc3)C2)C1,n,n,x,n,x
C[N+]1=C(/C=C/Nc2ccccc2Cl)C(C)(C)c2ccccc21,n,n,u,u,u
CC(C)c1nn2c(=O)cc(COC(=O)c3ccc(NC(=O)c4cccs4)cc3)nc2s1,x,x,n,x,x
Cc1noc(NS(=O)(=O)c2ccc(NC(=O)CSc3n[nH]c(-c4ccccc4)n3)cc2)c1C,4.5µM,n,n,n,n
Cc1ccc(C(=O)COC(=O)C(Cc2c[nH]c3ccccc23)NC(=O)c2ccc(C(C)(C)C)cc2)cc1 (centres undefined),x,x,n,x,x
Cc1cc(C)c(C#N)c(SCC(=O)NC(C)(C)C)n1,n,n,n,n,u
Cc1cccc(C)c1Nc1oc(-c2ccccc2)nc1-c1ccccc1F,n,n,x,u,x
COc1ccc(C)cc1NC(=O)C(c1ccccc1)N1CCNC(=O)C1 (centres undefined),x,n,n,18µM,x
COc1ccc(-c2cc(=O)c3c(O)cc(O[C@@H]4OC(COC5OC(C)C(O)C(O)[C@@H]5O)C(O)C(O)C4O)cc3o2)cc1 (some centres undefined),22µM,n,x,n,x
COc1cc(C2C3=C(CC(C)(C)CC3=O)Nc3c2c(=O)[nH]c(=O)n3Cc2ccccc2)ccc1O (centres undefined),u,n,n,n,n
CC(C)N(Cc1nc(-c2ccccc2)no1)C(=O)c1ccc(Cl)cc1,n,n,u,n,n
CC(C)(C)Nc1oc(-c2ccccc2)nc1-c1ccc(C(F)(F)F)cc1,n,n,x,n,x
SMILES,HPGD inh,KinaseGlo FLuc,LMNA splice mod,ALDH1A1 block,PNC assembly inh
Cc1ccc(CNC(=O)CCCN2C(=O)c3cccnc3Oc3ccc(Cl)cc32)cc1,x,x,n,x,x
CC(C)(C)NC(=O)NC(=O)COC(=O)c1nc(-c2ccccc2)n(-c2cccc(C(F)(F)F)c2)n1,n,n,n,n,-112.2
O=C(CSc1ccc2c(c1)OCCO2)NCCc1ccc(Cl)cc1Cl,x,x,u,n,u
CN(C)c1ccc(/C=C(\C#N)C(=O)NCc2ccco2)cc1,n,n,n,u,n
O=C(Cn1c(-c2cccs2)cc2ccccc21)NCc1ccccc1Br,x,x,n,x,x
CCC(/C=C/C(C)C1CCC2C3CCC4=CC(=O)CC[C@@]4(C)C3CC[C@@]12C)C(C)C (some centres undefined),n,n,n,n,x
Cn1c(SCC(=O)c2cc(Cl)c(Cl)s2)nnc1-c1ccco1,x,x,x,28.2µM,x
Cc1ccc(/C=C2\C(=O)Nc3ccccc32)o1,n,n,u,7.9µM,n
CC(=O)NC(Cc1c[nH]c2ccccc12)C(=O)OCC(=O)Nc1ccc2c(c1)OCO2 (centres undefined),n,n,n,5.01µM,n
O=C(Nc1ccccc1N1CCOCC1)c1ccc(N2CCOCC2)c([N+](=O)[O-])c1,x,n,x,u,x
COc1ccc2c(Cl)c(C(=O)N/N=C3\CCCC(=O)C3)sc2c1,x,n,x,4.5µM,x
CCn1c(=O)cc(OCC(=O)NCc2ccc(C)o2)c2ccccc21,u,n,n,22µM,n
COc1ccc(C)cc1NC(=O)c1ccc(=O)n(Cc2ccccc2)c1,x,x,n,x,x
Cc1ccc(S(=O)(=O)Nc2ccc(O)c(Sc3ncn[nH]3)c2)cc1,x,n,n,u,x
COc1cccc(CC2CC(=O)N(c3ccc4c(C)cc(=O)oc4c3)C2=O)c1 (centres undefined),x,n,u,1.41µM,x
COc1cccc(C(=O)NCc2ccc3[nH]c(C)cc3c2)c1,x,n,x,28µM,x
Cc1ccc(-c2noc(CCC(=O)N(C)c3ccccc3C)n2)cc1,14.1µM,n,u,n,n
CCOC(=O)c1ccc2c(c1)nc(SCC(=O)N1CCCCC1)n2CC,5.01µM,n,n,u,n
O=C(CNCc1ccccc1Cl)Nc1ccc2c(c1)OCCO2,x,x,x,13µM,x
COc1cc(/C=C/C(=O)N2CCCc3ccccc32)cc(OC)c1OC,n,n,u,14.1µM,n
COc1ccc(-c2noc(-c3ccc(Cl)cc3[N+](=O)[O-])n2)cc1OC,18µM,n,n,n,u
CCOc1ccccc1N(CC(=O)N1CCOCC1)S(=O)(=O)c1ccc(SC)cc1,n,n,n,8.91µM,n
Cc1ccc(C(=O)CSc2nnnn2C(C)C)c(C)c1,n,n,n,28µM,n
Cc1ccc(-n2nnnc2SCC(=O)Nc2ccccc2-c2ccccc2)cc1C,n,n,u,u,n
CC(=O)Nc1ccc(OC(=O)c2ccc(Cl)cc2)cc1,n,n,n,n,-80
SMILES,HPGD inh,KinaseGlo FLuc,LMNA splice mod,ALDH1A1 block,PNC assembly inh
O=S(=O)(c1ccc(Br)cc1)N1CCN(S(=O)(=O)c2ccc(Br)cc2)CC1,n,n[7.66 µM],x,n[13.5 µM],x
CCNc1nc(NC(C)C)nc(N(C#N)Cc2ccccc2)n1,n,n,n,1.78µM,u
O=C(c1csnn1)N1CCC2(CC1)CCN(c1ccccc1)CC2,n,n,x,n,x
CC(C)(C)CC(=O)NCc1ccc(F)cc1,22.4µM,n,n,n,n
COc1cccc(CNC(=O)CSc2n[nH]c(-c3ccccc3Cl)n2)c1OC,x,x,n,x,x
Oc1c(C(Nc2cccc(C(F)(F)F)c2)c2cccnc2)ccc2cccnc12 (centres undefined),n,n,n,20µM,n
CC(=O)OC[C@@H]1O[C@@H](O/N=C2/C[C@@H](O)[C@@H](O)[C@@H]3[C@@H]4C(=O)N(C(C)(C)C)C(=O)[C@H]4CC[C@@H]23)[C@H](OC(C)=O)[C@H](OC(C)=O)[C@@H]1OC(C)=O,x,x,x,n[13.5 µM],x
CN(C)c1ncc2nc(-c3cc(F)cc(F)c3)c(=O)n(Cc3cccs3)c2n1,u,n,x,u,x
COc1cc(NC(=O)c2ccccc2F)c(OC)cc1NC(=O)CN1CCOCC1,x,n,n,25.1µM,x
Cc1cc(Cl)ccc1N(CC(=O)NCCSCc1ccco1)S(C)(=O)=O,x,n,u,12.6µM,x
